PubChem BioAssay (EPA / NIEHS)
The source holds several records for some structures; these can differ, active in one and inactive in another. Active and inactive are the calls of the source. Rule for the calls: active = hit-call score of the fitted dose curve at least 0.9, where 1 is the maximum; inactive = score below 0.9.

Legend:
[1] = BSK_CASM3C_SRB: Viability Assessment in the BioMAP Diversity Plus: CASM3C Assay (AID 2283050); conditions: primary human coronary artery smooth muscle cells;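 note: cells exposed to compound for 24 h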
[2] = read-out: Thrombomodulin, THBD (gene 7056); assay: BSK_CASM3C_Thrombomodulin: BioMAP Diversity Plus: CASM3C Assay for Thrombomodulin Biomarker Activity (AID 2283051); conditions: primary human coronary artery smooth muscle cells; actives raise or lower the signal;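 note: thrombomodulin protein level measured by ELISA 24 h after dosing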
[3] = read-out: Tissue Factor, F3 (gene 2152); assay: BSK_CASM3C_TissueFactor: BioMAP Diversity Plus: CASM3C Assay for Tissue Factor Biomarker Activity (AID 2283052); conditions: primary human coronary artery smooth muscle cells; actives raise or lower the signal;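 note: cell surface tissue factor protein level read by ELISA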
[4] = read-out: Interferon-gamma inducible Protein 10 (IP10), CXCL10 (gene 3627); assay: BSK_hDFCGF_IP10: BioMAP Diversity Plus: hDFCGF Assay for Interferon-gamma inducible Protein 10 (IP10) Biomarker Activity (AID 2283053); conditions: primary human foreskin fibroblasts; actives raise or lower the signal
How it was run: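 Chemical-treated human skin fibroblasts (primary) were sampled at 24 h for IP-10 by ELISA. Both increases and decreases relative to DMSO were scored.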

[5] = read-out: Urokinase-type plasminogen activator receptor (uPAR), PLAUR (gene 5329); assay: BSK_CASM3C_uPAR: BioMAP Diversity Plus: CASM3C Assay for Urokinase-type plasminogen activator receptor (uPAR) Biomarker Activity (AID 2283054); conditions: primary human coronary artery smooth muscle cells; actives raise or lower the signal;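 note: cell-surface uPAR protein level quantified by ELISA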
[6] = read-out: Vascular cell adhesion molecule 1 (VCAM1), VCAM1 (gene 7412); assay: BSK_CASM3C_VCAM1: BioMAP Diversity Plus: CASM3C Assay for Vascular cell adhesion molecule 1 (VCAM1) Biomarker Activity (AID 2283055); conditions: primary human coronary artery smooth muscle cells; actives raise or lower the signal;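 note: VCAM-1 protein level quantified by ELISA on the cells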
[7] = read-out: Collagen III, COL3A1 (gene 1281); assay: BSK_hDFCGF_CollagenIII: BioMAP Diversity Plus: hDFCGF Assay for Collagen III Biomarker Activity (AID 2283056); conditions: primary human foreskin fibroblasts; actives raise or lower the signal
How it was run: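 Human foreskin fibroblast primary cultures sampled 24 h after dosing; Collagen III quantified by ELISA. Signal fitted bidirectionally against DMSO baseline.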

[8] = read-out: Epidermal growth factor receptor (EGFR), EGFR (gene 1956); assay: BSK_hDFCGF_EGFR: BioMAP Diversity Plus: hDFCGF Assay for Epidermal growth factor receptor (EGFR) Biomarker Activity (AID 2283057); conditions: primary human foreskin fibroblasts; actives raise or lower the signal
How it was run: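 Cell-based multiplexed assay in primary human foreskin fibroblasts. EGFR is read by ELISA 24 h after treatment and compared with DMSO controls.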

[9] = BSK_hDFCGF_Proliferation: Cell Proliferation Assessment in the BioMAP Diversity Plus: hDFCGF Assay (AID 2283059); conditions: primary human foreskin fibroblasts;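 note: curves fitted for both rise and fall of signal versus DMSO baseline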
How it was run: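 Steps: dose primary human dermal fibroblasts (foreskin); […] fix in 10% TCA; stain with 0.1% SRB; read 560 nm; fit gain or loss of signal against DMSO.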

[10] = read-out: TIMP metallopeptidase inhibitor 1 (TIMP1), TIMP1 (gene 7076); assay: BSK_hDFCGF_TIMP1: BioMAP Diversity Plus: hDFCGF Assay for TIMP metallopeptidase inhibitor 1 (TIMP1) Biomarker Activity (AID 2283062); conditions: primary human foreskin fibroblasts; actives raise or lower the signal
How it was run: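 Human foreskin fibroblast primary cultures dosed for 24 h; secreted/surface TIMP-1 quantified by ELISA. Bidirectional curve fitting against DMSO baseline; cytotoxicity tracked in parallel cultures by SRB total-protein staining.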

[11] = read-out: Monokine induced gamma interferon (MIG), CXCL9 (gene 4283); assay: BSK_hDFCGF_MIG: BioMAP Diversity Plus: hDFCGF Assay for Monokine induced gamma interferon (MIG) Biomarker Activity (AID 2283063); conditions: primary human foreskin fibroblasts; actives raise or lower the signal
How it was run: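 MIG/CXCL9 measured by ELISA 24 h after dosing primary human skin fibroblasts. Activity fitted in both directions against DMSO controls. Cytotoxicity was checked in parallel cultures by SRB staining read at 560 nm.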

[12] = read-out: Matrix Metallopeptidase 1 (MMP1), MMP1 (gene 4312); assay: BSK_hDFCGF_MMP1: BioMAP Diversity Plus: hDFCGF Assay for Matrix Metallopeptidase 1 (MMP1) Biomarker Activity (AID 2283064); conditions: primary human foreskin fibroblasts; actives raise or lower the signal
How it was run: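 Human foreskin fibroblasts exposed to chemical for 24 h; MMP1 detected by ELISA, with DMSO as baseline for bidirectional fitting.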

[13] = read-out: Vascular cell adhesion molecule 1 (VCAM1), VCAM1 (gene 7412); assay: BSK_hDFCGF_VCAM1: BioMAP Diversity Plus: hDFCGF Assay for Vascular cell adhesion molecule 1 (VCAM1) Biomarker Activity (AID 2283065); conditions: primary human foreskin fibroblasts; actives raise or lower the signal;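 for AC50: VCAM-1 protein level quantified by ELISA after 24 h chemical exposure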
How it was run: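 Human foreskin fibroblast primary cells dosed with chemical, VCAM-1 measured by ELISA at 24 h. Bidirectional curve fitting relative to DMSO as negative control/baseline.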

[14] = read-out: Plasminogen activator inhibitor-1 (PAI1), SERPINE1 (gene 5054); assay: BSK_hDFCGF_PAI1: BioMAP Diversity Plus: hDFCGF Assay for Plasminogen activator inhibitor-1 (PAI1) Biomarker Activity (AID 2283066); conditions: primary human foreskin fibroblasts; actives raise or lower the signal
How it was run: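 Human skin fibroblast cultures receive chemical for 24 h before PAI-1 is measured by ELISA; signal changes are fitted bidirectionally against DMSO-treated wells.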

[15] = read-out: Intercellular Adhesion Molecule 1 (ICAM1), ICAM1 (gene 3383); assay: BSK_KF3CT_ICAM1: BioMAP Diversity Plus: KF3CT Assay for Intercellular Adhesion Molecule 1 (ICAM1) Biomarker Activity (AID 2283067); conditions: primary human keratinocytes with fibroblasts; actives raise or lower the signal
How it was run: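 Human keratinocyte–foreskin fibroblast co-culture was treated for 24 h. Cell-surface ICAM-1 was quantified by ELISA, fitted bidirectionally relative to DMSO. Cytotoxicity was checked in parallel cultures by SRB total-protein staining.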

[16] = read-out: Interferon-gamma inducible Protein 10 (IP10), CXCL10 (gene 3627); assay: BSK_KF3CT_IP10: BioMAP Diversity Plus: KF3CT Assay for Interferon-gamma inducible Protein 10 (IP10) Biomarker Activity (AID 2283068); conditions: primary human keratinocytes with fibroblasts; actives raise or lower the signal
How it was run: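 KF3CT co-culture (keratinocytes + foreskin fibroblasts), 24 h compound, IP-10 by ELISA; bidirectional fit vs DMSO baseline.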

[17] = BSK_KF3CT_SRB: Viability Assessment in the BioMAP Diversity Plus: KF3CT Assay (AID 2283069); conditions: primary human keratinocytes with fibroblasts;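 note: read 24 h after compound addition; fitted for both signal gain and loss against DMSO baseline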
How it was run: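 Overt cytotoxicity is assessed as total protein by sulforhodamine B staining in parallel human skin co-cultures at 24 h after dosing. DMSO serves as negative control and baseline.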

[18] = read-out: Interleukin-8 (IL8), CXCL8 (gene 3576); assay: BSK_hDFCGF_IL8: BioMAP Diversity Plus: hDFCGF Assay for Interleukin-8 (IL8) Biomarker Activity (AID 2283058); conditions: primary human foreskin fibroblasts; actives raise or lower the signal
How it was run: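 Primary human foreskin fibroblasts (hDFCGF system) dosed with chemical; IL-8 measured by ELISA 24 hours later. Bidirectional curve fitting relative to DMSO baseline; cytotoxicity tracked in parallel cultures by SRB total protein staining.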

[19] = BSK_hDFCGF_SRB: Viability Assessment in the BioMAP Diversity Plus: hDFCGF Assay (AID 2283061); conditions: primary human foreskin fibroblasts;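 note: cells exposed to compound for 24 h before the read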
How it was run: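 Human foreskin fibroblasts in 96-well plates were treated 24 h. Total protein was measured by 0.1% SRB staining after 10% TCA fixation, read at 560 nm. Data were fitted bidirectionally against DMSO.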

Compound: C=CCC1=C(C)[C@@H](OC(=O)[C@@H]2[C@@H](C=C(C)C)C2(C)C)CC1=O
- outcome [1]: inactive
- outcome [2]: inactive
- outcome [3]: inactive
- AC50 [4]: 32.6 µM (active)
- outcome [5]: inactive
- outcome [6]: inactive
- AC50 [7]: 30.9 µM (active)
- AC50 [8]: 32.4 µM (active)
- AC50 [9]: 33.1 µM (active)
- AC50 [10]: 32.1 µM (active)
- AC50 [11]: 31.6 µM (active)
- AC50 [12]: 31 µM (active)
- AC50 [13]: 29.6 µM (active)
- AC50 [14]: 36.6 µM (active)
- outcome [15]: inactive
- outcome [16]: inactive
- AC50 [17]: 20 µM (active)

Compound: O=C(O)c1nc(Cl)ccc1Cl
- outcome [1]: inactive
- outcome [2]: inactive
- outcome [3]: inactive
- outcome [4]: inactive
- outcome [5]: inactive
- outcome [6]: inactive
- outcome [7]: inactive
- outcome [8]: inactive
- outcome [18]: inactive
- outcome [9]: inactive
- outcome [10]: inactive
- outcome [11]: inactive
- outcome [12]: inactive
- outcome [13]: inactive
- outcome [14]: inactive
- outcome [15]: inactive
- AC50 [16]: 0.147 µM (active)
- outcome [16]: inactive
- outcome [17]: inactive

Compound: CCON=C(CC)C1=C(O)CC(c2c(C)cc(C)cc2C)CC1=O (stereo not drawn)
- outcome [1]: inactive
- outcome [2]: inactive
- outcome [3]: inactive
- outcome [4]: inactive
- outcome [5]: inactive
- outcome [6]: inactive
- outcome [7]: inactive
- outcome [8]: inactive
- outcome [18]: inactive
- outcome [9]: inactive
- outcome [10]: inactive
- outcome [11]: inactive
- outcome [12]: inactive
- outcome [13]: inactive
- outcome [14]: inactive
- outcome [15]: inactive
- outcome [16]: inactive
- outcome [17]: inactive

Compound: CCOc1cc(Oc2ccc(C(F)(F)F)cc2Cl)ccc1[N+](=O)[O-]
- outcome [1]: inactive
- outcome [2]: inactive
- outcome [3]: inactive
- AC50 [4]: 6.48 µM (active)
- outcome [5]: inactive
- outcome [6]: inactive
- AC50 [7]: 12.9 µM (active)
- AC50 [8]: 14.2 µM (active)
- outcome [18]: inactive
- AC50 [9]: 10.6 µM (active)
- outcome [10]: inactive
- outcome [11]: inactive
- AC50 [12]: 2.89 µM (active)
- outcome [13]: inactive
- AC50 [14]: 5.49 µM (active)
- outcome [15]: inactive
- outcome [16]: inactive
- outcome [17]: inactive

Compound: CON(C)C(=O)Nc1ccc(Cl)c(Cl)c1
- outcome [1]: inactive
- outcome [2]: inactive
- outcome [3]: inactive
- outcome [4]: inactive
- outcome [5]: inactive
- outcome [6]: inactive
- outcome [7]: inactive
- outcome [8]: inactive
- outcome [18]: inactive
- outcome [9]: inactive
- outcome [10]: inactive
- outcome [11]: inactive
- outcome [12]: inactive
- outcome [13]: inactive
- outcome [14]: inactive
- outcome [15]: inactive
- outcome [16]: inactive
- outcome [17]: inactive

Compound: COP(N)(=O)SC (stereo not drawn)
- outcome [1]: inactive
- outcome [2]: inactive
- outcome [3]: inactive
- outcome [4]: inactive
- outcome [5]: inactive
- outcome [6]: inactive
- outcome [7]: inactive
- outcome [8]: inactive
- outcome [18]: inactive
- outcome [9]: inactive
- outcome [10]: inactive
- outcome [11]: inactive
- outcome [12]: inactive
- outcome [13]: inactive
- outcome [14]: inactive
- outcome [15]: inactive
- outcome [16]: inactive
- outcome [17]: inactive

Compound: COC(=O)C=C(C)OP(=O)(OC)OC
- outcome [1]: inactive
- outcome [2]: inactive
- outcome [3]: inactive
- outcome [4]: inactive
- outcome [5]: inactive
- outcome [6]: inactive
- outcome [7]: inactive
- outcome [8]: inactive
- outcome [18]: inactive
- outcome [9]: inactive
- AC50 [10]: 0.273 µM (active)
- outcome [11]: inactive
- outcome [12]: inactive
- outcome [13]: inactive
- outcome [14]: inactive
- outcome [15]: inactive
- outcome [16]: inactive
- outcome [17]: inactive

Compound: COP(=S)(OC)Oc1nc(Cl)c(Cl)cc1Cl
- outcome [1]: inactive
- AC50 [2]: 16.1 µM (active)
- outcome [3]: inactive
- AC50 [4]: 25.4 µM (active)
- outcome [5]: inactive
- outcome [6]: inactive
- AC50 [7]: 20 µM (active)
- outcome [8]: inactive
- outcome [18]: inactive
- AC50 [9]: 28.2 µM (active)
- outcome [10]: inactive
- AC50 [11]: 14.9 µM (active)
- outcome [12]: inactive
- AC50 [13]: 5.76 µM (active)
- outcome [14]: inactive
- outcome [15]: inactive
- outcome [16]: inactive
- outcome [17]: inactive

Compound: Oc1ccccc1-c1ccccc1
- outcome [1]: inactive
- outcome [2]: inactive
- outcome [3]: inactive
- outcome [4]: inactive
- outcome [5]: inactive
- outcome [6]: inactive
- outcome [7]: inactive
- outcome [8]: inactive
- outcome [18]: inactive
- outcome [9]: inactive
- outcome [19]: inactive
- outcome [10]: inactive
- outcome [11]: inactive
- outcome [12]: inactive
- outcome [13]: inactive
- outcome [14]: inactive
- outcome [15]: inactive
- outcome [16]: inactive
- outcome [17]: inactive
